Inconclusive results are not listed. Values without a mark were called inactive. Active and inactive are the calls of the source. Calls come from the whole dose curve; as a rule, active = well fitted cell-killing curve with a large enough effect in the repeat runs; inconclusive = weak or mixed curves; inactive = no such curve, though single readings can be large or run the other way.
Test: qHTS assay to identify small molecule antagonists of the androgen receptor (AR) signaling pathway - cell viability counter screen (AID 743033; note: nearly all actives have a fitted effect of over 45% in size)
Details: AR-bla HEK293 viability, CellTiter-Glo luminescence, 16 h; series mostly up to 58.5 µM; activity change, negative = cytotoxicity: at the top concentration
Source text: National Center for Advancing Translational Sciences [NCATS]
NIH Chemical Genomics Center [NCGC]
U.S. Environmental Protection Agency [EPA]
National Institutes of Environmental Health Sciences [NIEHS]
National Toxicology Program [NTP]
U.S. Food and Drug Administration [FDA]
Androgen receptor (AR), a nuclear hormone receptor, plays a critical role in AR-dependent prostate cancer and other androgen related diseases. Endocrine disrupting chemicals (EDCs) and their interactions with steroid hormone receptors like AR may cause disruption of normal endocrine function as well as interfere with metabolic homeostasis, reproduction, developmental and behavioral functions. To identify the compounds that inhibit AR signaling, GeneBLAzer AR-UAS-bla-GripTite cell line (Invitrogen, Carlsbad, CA, USA) containing a beta-lactamase reporter gene under control of an Upstream Activator Sequence (UAS) stably integrated into HEK293 cells was used to screen the Tox21 10K compound library. The cytotoxicity of the Tox21 compound library against the AR-bla cell line was tested in parallel by measuring the cell viability using CellTiter-Glo assay in the same wells.
Tox21 Assay Protocol Summary:
AR-bla cells were dispensed at 2,000 cells/5 uL of assay medium per well into black wall/clear-bottom 1536-well plates using a Multidrop Combi (ThermoFisher Scientific, Waltham, MA) dispenser. After the assay plates were incubated at a 37C and 5% CO2 for 4 hr, 23 nL of compounds dissolved in DMSO, positive controls or DMSO only was transferred to the assay plate by a Pintool station (Kalypsys, San Diego, CA), followed by addition of 1 uL of agonist (R1881) in culture medium using a Bioraptr Flying Reagent Dispenser (FRD) workstation (Beckman Coulter, Indianapolis, IN, USA). The plates were incubated at a 37C and 5% CO2 for 16 h. After 1 uL of LiveBLAzerTM B/G FRET substrate was added using a Bioraptr FRD, the plates were incubated at room temperature for 2 h and fluorescence intensity was measured by an Envision plate reader (PerkinElmer, Shelton, CT). For cell viability readout that measures cytotoxicity, 4 ul/well of CellTiter-Glo reagent was added into the assay plates using a Bioraptr FRD. After 30 min incubation at room temperature, the luminescence intensity in the plates was measured using a ViewLux (PerkinElmer) plate reader.
% is set by controls: 0 for no effect and ±100 for the full control effect.

Compound | activity change, negative = cytotoxicity | outcome
CCCCCCOC(=O)CC(CC(=O)OCCCCCC)(OC(=O)CCC)C(=O)OCCCCCC | -3.03% | –
CC1=CC(C)C(C=O)C(C)C1 (stereo not given) | 0.129% | –
CCCc1ccccc1O | 1.96% | –
CC1=CCC2C(C1)C2(C)C (stereo not given) | 8.57% | –
COc1nc(C)nc(N)n1 | 2.01% | –
Cc1ncc(CSSCc2cnc(C)c(O)c2CO)c(CO)c1O | -0.313% | –
O=C(O)CCNC(=O)c1ccc(N=Nc2ccc(O)c(C(=O)O)c2)cc1 | 2.97% | –
Cc1ccc(Nc2ccc(O)c3c2C(=O)c2ccccc2C3=O)cc1 | -8.73% | –
CCCCOCC(C)OCC(C)O (stereo not given) | -3.95% [at 78.9 µM] | –
CCCC(C)CO (stereo not given) | -0.402% | –
CC/C=C\CCCCO | 9.49% | –
CC(C)(C)CC(C)(C)N | -2.15% | –
CCCC(C)C(=O)O (stereo not given) | 0.865% | –
CCCC=O | 0.231% | –
NC(N)=NS(=O)(=O)c1ccc(N)cc1 | -27.3% [at 27 µM] | –
C=C(C)C(=O)NCCC[N+](C)(C)C | -26.7% | –
O=Cc1ccccc1[N+](=O)[O-] | 0.299% | –
O=[N+]([O-])c1ccc(Oc2ccc([N+](=O)[O-])cc2)cc1 | 1.33% [at 78.9 µM] | –
CCOC(=O)Cn1c(=O)sc2cccc(Cl)c21 | -2.32% | –
CC(C)=CCC/C(C)=C/C(=O)O | 3.47% | –

Compound | activity change, negative = cytotoxicity | outcome
O=C(O)c1ccc[n+]([O-])c1 | -0.107% | –
CCCCC1CCCCC(=O)O1 (stereo not given) | -2.21% | –
CN(C)CCn1nnnc1SCC1=C(C(=O)O)N2C(=O)[C@@H](NC(=O)Cc3csc(N)n3)[C@H]2SC1 | -13.6% [at 27 µM] | –
C=CCOc1nc(OCC=C)nc(OCC=C)n1 | -5.78% | –
CC(=O)NC(Cc1ccccc1)C(=O)O (stereo not given) | -24.7% | –
C1=C\CC/C=C\CC/C=C\CC/1 | 2.72% | –
CCC(C(=O)NC(N)=O)c1ccccc1 (stereo not given) | – | inactive
NC(CS)C(=O)O (stereo not given) | 5.08% | –
COc1cc(C)cc(O)c1 | 13.9% | –
C=CCn1c(=O)n([C@@H]2O[C@H](CO)[C@@H](O)[C@H]2O)c2nc(N)[nH]c(=O)c21 | -0.478% | –
CC1=CC(=O)CCC1 | 5.97% | –
CC(C)(O)C(=O)c1ccc(OCCO)cc1 | 5.61% | –
OCCCCCCO | 2.7% [at 78.9 µM] | –
CCCOc1ccccc1-c1nc2n[nH]nc2c(=O)[nH]1 | -3.1% | –
CCO[Si](CCCN=C=O)(OCC)OCC | 3.16% | –
O=C(O)c1ccccc1-c1ccc(C(F)(F)F)cc1 | -10.2% | –
CCC(C)OC(=O)N1CCCCC1CCO (stereo not given) | -13% | –
COc1cc(O)cc(O)c1 | 6.16% | –
COc1ccc(NC(C)=O)cc1 | -6.69% [at 78.9 µM] | –
OCc1ccccn1 | -3.73% | –

— PubChem BioAssay (Tox21)
